Source: PubChem BioAssay AID493201 (National Center for Advancing Translational Sciences (NCATS), 2011)
Inconclusive results are not listed. A number with no mark means an inactive call. Activity calls are given as the source filed them. Calls come from the whole dose curve; as a rule, active = well fitted activation curve with a large enough effect; inconclusive = small, poorly fitted or top-dose-only effect; inactive = no such curve, though single readings can be large or run the other way.

assay: qHTS Assay for Identifying a Potential Treatment of Ataxia-Telangiectasia: Secondary assay (no NCS) hit validation; conditions: A-T patient fibroblasts, AlphaLISA, no DNA damage added, 90 min; series mostly up to 76.9 µM; activation: at the top concentration;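 note: phosphorylated KAP1 signal as a proxy for ATM-like kinase activity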; for activation: 0% is about no effect
Description: NIH Chemical Genomics Center [NCGC]
NIH Molecular Libraries Probe Centers Network [MLPCN]
Assay Submitter (PI): Wei Zheng and Yosef Shiloh
Ataxia-telangiectasia (A-T) is a devastating and progressive disease for which, there is no cure. Although A-T is a multisystem disease, it is stereotyped characterized by its neurological symptoms such as truncal ataxia, due to cerebellar cortical degeneration of the Purkinje and granule cells. Other symptoms of A-T are telangiectasias (dilated blood vessels), primary immunodeficiency, marked sensitivity to ionizing radiation (IR), chromosomal instability and predisposition to cancer.
The underlying genetic cause of A-T is null mutations in the ATM (A-T mutated) gene. ATM is a nuclear serine/threonine kinase that functions as a master regulator of the cellular responses to double strand breaks (DSBs) in the DNA. Upon activation by DSBs, ATM phosphorylates a plethora of downstream targets, including KAP-1 on […]. KAP-1 phosphorylation occurs shortly in response to DSBs and mediates global chromatin relaxation, which facilitates DSB repair. To screen for small molecules that will compensate for the loss of ATM in cells derived from A-T patients, we monitored KAP-1 phosphorylation as a readout for ATM-like activity using an AlphaLISA assay. This secondary assay omits NCS, which creates double-stranded DNA breaks.
Step,Parameter,Value,Description
1. Cell Plating, 3 ul, 500 cells/well in OPTI-MEM, 1% FBS, 1% Pen/Strep
3. Library compounds, 23 nl, 76.7 - 0.61uM dilution series final concentration
4. Incubation, 60 min, 37C, 5% CO2, 95% humidity
6. Incubation, 30 min, 37C, 5% CO2, 95% humidity
7. Reagent, 1 ul, Premixed detection reagents and lysis buffer
8. Reagent, 1 ul, 0.6% Antifoam A
9. Incubation, 6 hr, 25C, 95% humidity
10. Readout, EnVision, EnVision plate reader. AlphaScreen 1536-well protocol
Cells were plated using medium-binding white solid-bottom tissue culture treated Kalypsys plates. Multidrop dispense of 3 uL of F2112 (hTERT immortalized A-T patient fibroblast cells). Detection reagent and lysis buffer was 3.75nM Rab-a-pKAP1 antibody bound to 75 ng/ul AlphaScreen SA donor bead, 3.75 nM Biot-M-a-KAP1 antibody bound to AlphaLISA protein A acceptor bead, 0.5x protease inhibitor cocktail and 0.25x PerkinElmer lysis buffer. EnVision protocol for 1536-well AlphaScreen read (30ms excitation, 100ms read), about 10 min/plate.
Potency is the fitted concentration of half-maximal effect.

Row | SMILES | activation [%] | Potency
1 | C=CCSc1nc2ccccc2n1C(=O)/C=C/c1cc(OC)c(OC)c(OC)c1 | -3.48 | 
2 | COc1ccc(NS(=O)(=O)c2ccc(N3CC(O)=C(c4ccccc4)C3=N)cc2)cc1 | -5.38 | 
3 | C=C(C)n1c(=O)n(Cc2ccccc2C)c2ccccc21 | 23.7 | 
4 | O=C(CSc1ccccn1)N/N=C/C=C/c1ccccc1 | -21.7 | 
5 | CC(C)(C=O)C1=CC(=O)c2ccccc2C1=O |  | 51.9 µM (active)
6 | O=C(CNCc1cccs1)Nc1cc(S(=O)(=O)N2CCCC2)ccc1Cl | -6.09 | 
7 | COc1ccc(Nc2cc3n(c(=O)n2)CCc2cc(OC)c(OC)cc2-3)cc1 | 4.35 | 
8 | COc1cccc(/C=N/NC(=O)c2cc3cc([N+](=O)[O-])ccc3s2)c1O |  | 46.3 µM (active)
9 | Cc1cccc(NC(=O)/C(C#N)=C/c2ccc(F)cc2)n1 |  | 1.84 µM (active)
10 | NC(=O)C1CCN(Cc2nc3cc(C(F)(F)F)ccc3c(=O)[nH]2)CC1 | -11.9 | 
11 | Cc1cc2c(c(=O)o1)C(CCC1CCCCC1)C(C#N)=C(N)O2 (stereo not given) | 10.2 | 
12 | COc1ccccc1C(=O)NC(=O)Nc1cccc(Cl)c1 | 8.6 | 
13 | Nc1ccc2ncccc2c1 | 3.23 | 
14 | CC(Oc1ccccc1)C(=O)Nc1cccc(NC(=O)c2ccco2)c1 (stereo not given) | 18.3 | 
15 | Cc1ccc(C)c(-c2csc(Nc3ncccn3)n2)c1 | 27.8 | 
16 | COc1ccc(/C=N/Nc2nc(=O)[nH]nc2C)cc1OC | -2.15 | 
17 | COc1ccc(C(=O)CSc2nc3ncccc3[nH]2)cc1OC | -4.24 | 
18 | O=C(/C(=C/c1ccc(Cl)cc1)c1nc2ccccc2[nH]1)c1cccs1 | -1.08 | 
19 | COc1cccc(C(=O)NOCc2ccc(C)cc2)c1OC | -4.24 | 
20 | COc1ccc(C(=O)/C=C/C(=O)N(CC(=O)NC2CCCCC2)Cc2ccccc2)c(O)c1 | -0.87 | 

Row | SMILES | activation [%] | Potency
21 | OC1(CC#CCN2CCCCC2)c2ccccc2-c2ccccc21 | -14.4 | 
22 | Cc1nnc(SCC(=O)NC(=O)Nc2ccc3c(c2)OCCO3)n1N | 10.2 | 
23 | CCC(=O)Nc1ccc(S(=O)(=O)c2ccc(NC(=O)CC)cc2)cc1 | 15.3 | 
24 | COc1cc(CCC(C)NCc2ccccc2)ccc1O (stereo not given) | -6.96 | 
25 | COc1ccccc1S(=O)(=O)Nc1ccc(-c2nnc3n2CCCCC3)cc1 | 21.5 | 
26 | COc1cccc(OC)c1C(=O)NC(=O)Nc1c(C)cccc1C | -1.74 | 
27 | CCOc1ccc(C(=O)NC(=S)Nc2cccnc2)cc1[N+](=O)[O-] | 11.9 | 
28 | Cc1cc2nc3ccc(=[N+](C)C)cc-3sc2cc1N | -1.69 | 
29 | COc1cc(/C=C2\CCOC2=O)cc(OC)c1OC | 10.8 | 
30 | Cc1ccc(OC(=O)c2cc(C)nn2C(C)(C)C)cc1 | 6.96 | 
31 | COc1ccc(NCc2cc(=O)oc3cc(NC(C)=O)ccc23)cc1 | 7.53 | 
32 | CCS(=O)(=O)c1ccc(C(=O)Nc2ccccc2)c(Cl)c1Cl |  | 32.8 µM (active)
33 | CNC(=O)/C=C/c1cc(C(=O)c2ccc(Cl)cc2Cl)cn1C | 4.3 | 
34 | Cc1ccc(NC(=O)CSc2nnc([C@H](C)NC(=O)OC(C)(C)C)o2)c(C)c1 | 28.8 | 
35 | CC(C)OP(=O)(OC(C)C)C(O)c1ccc(N(C)C)cc1 (stereo not given) |  | 9.23 µM (active)
36 | COc1ccc2nc(NCCCNC(=O)c3cc(OC)c(OC)c(OC)c3)c(C#N)cc2c1 | 6.45 | 
37 | CC(C)(C)C1CCC2(CC1)SCC(=O)N2c1ccccc1 (stereo not given) | 9.32 | 
38 | CC(C)NC(=O)c1ccc(COc2ccc(C(C)(C)C)cc2)o1 | 20.4 | 
39 | COc1ccc(C2NC(=S)NC3=C2N2CCC3CC2)cc1 (stereo not given) |  | 1.16 µM (active)
40 | CC(=O)Nc1ccc(NC2=CC(=O)c3ccccc3C2=O)cc1 | -3.23 | 
